# Test results taken from PubChem BioAssay AID686978 (National Center for Advancing Translational Sciences (NCATS), 2013).
# The whole screen tested about 420,000 compounds, of which about 64,000 (15%) were called active. About 27% were inconclusive and are not listed. Calls follow the shape of the dose curve; as a rule, active = well fitted inhibition curve with a large enough effect; inconclusive = small, poorly fitted or top-dose-only effect; inactive = flat fitted curve, though single readings scatter. Not all results are given here.
# Assay: qHTS for Inhibitors of human tyrosyl-DNA phosphodiesterase 1 (TDP1): qHTS in cells in absence of CPT; also: nearly all actives have a fitted effect of over 55% in size
# Details: DT40 Tdp1-/- hTDP1 cells, no CPT, ATP luminescence, 48 h; activity change, negative = growth inhibition: at 46.2 µM (top of the series)
# Outline: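 Compound effects on proliferation are scored in DT40 Tdp1-/-;hTDP1 cells in the absence of CPT. ATP levels (CellTiter-Glo luminescence) are recorded after a ≥48 hr, 37 °C incubation.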
# % is scaled to controls: 0 for no effect and ±100 for the full control effect; potency is read from the fitted curve at half-maximal effect.
Structure (SMILES),"activity change, negative = growth inhibition",Potency
COc1ccc(C(=O)NC(=S)Nc2ccc(N3CCCC3)cc2)cc1OC,,8.2 µM (active)
CC(=O)c1ccc(N2CCN(c3nc4c(S(=O)(=O)c5ccccc5)nnn4c4ccc(Cl)cc34)CC2)cc1,-23.4% (inactive),
COc1ccc(NC(=O)CCN2CCCC2)c(OC)c1,0.0354% (inactive),
COc1cc(NS(=O)(=O)c2ccc(NC(C)=O)cc2)cc(OC)c1,,8.2 µM (active)
CCCCN(C)CCCNC(=O)c1cc(-c2cccs2)nc2ccccc12,,29.1 µM (active)
CCOCCCNC(=O)c1cn(CC)c2ccc(S(=O)(=O)N3CCc4ccccc4C3)cc2c1=O,,16.4 µM (active)
CCOC(=O)c1c(C)oc2nc(C)nc(N3CCN(c4ccc(OC)cc4)CC3)c12,,8.2 µM (active)
COCCn1c(SCc2nc3cc(OC)c(OC)cc3c(=O)[nH]2)nnc1-c1ccncc1,-16.8% (inactive),
Cc1cc(NC(=O)CCC(=O)N(CC(=O)NCC2CCCO2)c2ccccc2C)no1 (stereo unspecified),1.54% (inactive),
O=C(CNC(=O)c1ccccc1F)c1ccc(Br)cc1,8.96% (inactive),
Cc1c(C(=O)CN2CCOCC2)[nH]c2ccccc12,-6.49% (inactive),
CC(OC(=O)CCc1nc(=O)c2ccccc2n1C)C(=O)NCc1ccc2c(c1)OCO2 (stereo unspecified),-8.86% (inactive),
CCN(CC)CCCC(C)n1c2nc(=O)[nH]c(=O)c-2nc2cc(Cl)ccc21 (stereo unspecified),,8.2 µM (active)
Cc1ccc(C(=O)N/C(=C\c2ccco2)C(=O)NC2CCS(=O)(=O)C2)cc1 (stereo unspecified),6.49% (inactive),
CC(C)NC(=O)Nc1cccc2c1O[C@@H](CN(C)S(=O)(=O)c1ccc(F)cc1)[C@@H](C)CN([C@H](C)CO)C2=O,-21.8% (inactive),
CCOC(=O)Nc1ccc(NC(=O)OCC)cc1,-7.66% (inactive),
CCOC(=O)C1CCC(CN(Cc2ccc(OC)cc2)S(=O)(=O)c2ccc(F)c(C(=O)Nc3cc(C)ccc3C)c2)CC1 (stereo unspecified),-11.9% (inactive),
CCOC(=O)C1=C(c2ccccc2)Nc2ncnn2C1c1ccc(Cl)cc1 (stereo unspecified),,18.4 µM (active)
Cc1cccc(C(=O)Nc2ccccc2C(=O)NCc2cccnc2)c1,-2.04% (inactive),
O=C(COC(=O)CCC(=O)c1cccs1)NCc1ccco1,-17.4% (inactive),
O=C(NCCCN1CCOCC1)C1CCCN(S(=O)(=O)N2CCCCC2)C1 (stereo unspecified),32.6% (inactive),
CCC(=O)Nc1ccc(C(=O)CSc2nnc(CNc3ccc(Cl)cc3)o2)cc1OC,,12.6 µM (active)
COc1ccc(COCCN2CCN(S(=O)(=O)c3ccccc3)CCC2=O)cc1,5.39% (inactive),
CCOc1ccccc1-c1nc(CN2CCC(C(=O)N3CCOCC3)CC2)c(C)o1,0.579% (inactive),
Cc1cc(C)c(S(=O)(=O)c2ccccc2)c(OC(=O)c2c(F)cccc2Cl)n1,-16.8% (inactive),
COc1ccc(/C(C)=N/N2CCOCC2)c(O)c1,4.06% (inactive),

Structure (SMILES),"activity change, negative = growth inhibition",Potency
O=[N+]([O-])c1ccccc1OCCCCN1CCCCC1,-6.91% (inactive),
Cc1cccc(NC(=O)Cn2cc(S(=O)(=O)Cc3ccccc3Cl)c3ccccc32)c1,,20.6 µM (active)
O=C(CCC(=O)c1cccs1)Nc1nc2ccccc2s1,-1.45% (inactive),
Cc1ccc(-c2csc(-c3cc(C)on3)n2)cc1,-23% (inactive),
COc1ccc(NC(=O)N2CC3(CCN(C(C)=O)CC3)C2)cc1,11.3% (inactive),
CCOc1ccc(S(=O)(=O)N2CCCCC2)cc1NC(=O)CN1CCCC1c1cccs1 (stereo unspecified),,2.06 µM (active)
O=C(OCC(=O)N1CCCC1)c1ccco1,-7.97% (inactive),
CN1CCCCCC1C(=O)NCCN1Cc2ccccc2OC(c2ccsc2)C1 (stereo unspecified),-4.19% (inactive),
COc1ccc(C(=O)N[C@H](C(=O)NCc2ccccc2)C(C)C)cc1,-23.7% (inactive),
Cn1c(SCC(=O)C(C)(C)C)nnc1-c1ccccn1,27.4% (inactive),
CCOc1ccc(-c2c(C)n([O-])c3c([n+]2=O)CCCC3)cc1,-1.93% (inactive),
CCCOc1ccc(-c2nc(N)n[nH]2)cc1,-15.1% (inactive),
COc1ccc(C(=O)O)cc1S(=O)(=O)NCc1cccnc1,14% (inactive),
Cc1cccc(OCCNC(=O)CSc2ccc(C(F)(F)F)cc2[N+](=O)[O-])c1,,16.4 µM (active)
CCc1cccc(C)c1NS(=O)(=O)c1cc(Br)cnc1N,,18.4 µM (active)
Nc1ncnc2c1ncn2[C@@H]1O[C@H](C(=O)NCC(F)(F)F)[C@@H](O)[C@H]1O,2.82% (inactive),
Cc1cc(C)c(C#N)c(SCC(=O)N(CC(C)C)C2CCS(=O)(=O)C2)n1 (stereo unspecified),10.4% (inactive),
Nc1c(-c2ccc(F)cc2)cnn1C1CCS(=O)(=O)C1 (stereo unspecified),-14.5% (inactive),
Cc1ccccc1-c1nnc(SCC(=O)NCc2ccc3c(c2)OCO3)n1C,-2.12% (inactive),
COc1ccc(C)cc1N(CC(=O)NC(C)c1ccccc1)S(C)(=O)=O (stereo unspecified),1.25% (inactive),
CCO[C@H]1OC(C(=O)N2CCOCC2)=C[C@@H](c2ccc3c(c2)OCO3)[C@@H]1CCCO,2.7% (inactive),
COc1ccccc1CNC(=O)COC(=O)CNS(=O)(=O)c1ccc(NC(C)=O)cc1,11.4% (inactive),
Cc1ccc(OCCCC(=O)N2CCOCC2)c(C)c1,-20% (inactive),
COc1ccc(-c2nc3cnc(Oc4ccccc4)nc3n(Cc3cccs3)c2=O)cc1,-4.39% (inactive),
Cn1c2ccccc2c2cc(/C=C(\NC(=O)c3ccccc3)C(=O)NCC(=O)O)ccc21,7.87% (inactive),
COc1ccc(NC(=O)COC(=O)Cn2c(C)nc3ccccc32)cc1OC,-18.9% (inactive),

Structure (SMILES),"activity change, negative = growth inhibition",Potency
CCN(CC)C(=O)CSc1nc2ccccc2o1,1.48% (inactive),
CN(C(=O)CSc1nnc(Nc2ccccc2)s1)C1CCS(=O)(=O)C1 (stereo unspecified),-10.7% (inactive),
COc1ccc(Br)cc1/C=N/n1c(C)nnc1C,5.28% (inactive),
Cc1cccn2c(CNCC(C)Oc3cccnc3)c(C(=O)N3CCOCC3)nc12 (stereo unspecified),30% (inactive),
Cc1ccc(CNC(=O)COC(=O)C2CCC2)cc1,2.95% (inactive),
O=c1c(=O)n(Cc2c(F)cccc2Cl)ccn1Cc1ccccc1,-13.7% (inactive),
COCCN1CCN(C(=O)c2sc3ncnc(NCC4CCCO4)c3c2C)CC1 (stereo unspecified),-15.6% (inactive),
COC(=O)c1cccc(N2C(=O)C3C4C=CC(CC4)C3C2=O)c1 (stereo unspecified),-0.408% (inactive),
CCOC(=O)c1cc2n(c1C)-c1ccccc1C2=O,-5.29% (inactive),
COc1cc(C(=O)N2CCN(S(=O)(=O)c3ccc(C(C)C)cc3)CC2)ccc1OCC(=O)N1CCOCC1,18.5% (inactive),
COC(=O)[C@H](CCSC)NC(=O)Nc1ccc(OC)cc1,8.53% (inactive),
CCn1nc(C(=O)OCC(=O)N2c3ccccc3CC2C)c2ccccc2c1=O (stereo unspecified),-7.1% (inactive),
Cc1ccc(CCNC(=O)c2ccc(CS(=O)(=O)Cc3cccc(C)c3)o2)cc1,,18.4 µM (active)
CCOC(=O)CNC(=O)CN1C(=O)CCSc2ccccc21,1.6% (inactive),
Clc1ccccc1CSc1nnc(-c2ccco2)c(-c2ccco2)n1,-20.7% (inactive),
CCC(=O)Nc1cccc(NC(=O)CSc2nnc(-c3ccc(NS(C)(=O)=O)cc3)n2C)c1,-6.48% (inactive),
Cc1ccc(C)n1-c1nnc(N2CCC(C(=O)NCc3ccc(F)cc3)CC2)s1,,23.1 µM (active)
CC(CCCc1ccccc1)NC(=O)c1nn(-c2ccc(Cl)cc2)nc1CO (stereo unspecified),,20.6 µM (active)
CC(C(=O)NC1CCCC1)N(c1ccc(Oc2ccccc2)cc1)S(C)(=O)=O (stereo unspecified),-1.2% (inactive),
Cc1ccccc1-n1nc(C)c2c1N=C1C(Cl)=CC(Cl)=CN1C2c1ccc(C(=O)O)cc1 (stereo unspecified),14.2% (inactive),
CCc1cc(C(=O)Nc2nnc(C3CC3)s2)sc1C,10.3% (inactive),
CCc1ccc(NC(=O)CN2CCC(C(=O)c3ccc(OC)cc3)CC2)cc1,,23.1 µM (active)
CCOc1c(N2CCCCC2)c(=O)c1=O,-12.1% (inactive),
c1ccc2cc(OCCN3CCCC3)ccc2c1,-9.25% (inactive),
O=[N+]([O-])c1cccc(C2=NCCS2)c1,-20% (inactive),
Cc1ccc(CNC(=O)Cn2cnc(S(=O)(=O)N3CCCCC3)c2)o1,-18.7% (inactive),

Structure (SMILES),"activity change, negative = growth inhibition",Potency
CCOC(=O)C1=C(C)NC(=O)N(C(C)=O)C1c1ccc(Cl)cc1 (stereo unspecified),-29% (inactive),
Cc1ccc(C(=O)NCC(c2cccs2)N(C)C)cc1S(=O)(=O)N1CCOCC1 (stereo unspecified),19.3% (inactive),
COc1cc(OC)c(NC(=O)c2nc(-c3ccncc3)no2)cc1Cl,-5.54% (inactive),
COc1ccc(S(=O)(=O)Nc2ccc(S(=O)(=O)N3CCCCC3)cc2)cc1OC,-18.2% (inactive),
CCOC(=O)c1c(NC(=O)CCl)sc(C(=O)N(CC)CC)c1C,,13 µM (active)
CNS(=O)(=O)c1cccc(C(=O)OCC(=O)N2c3ccccc3NC(=O)C2(C)C)c1,-12.8% (inactive),
CC(=O)c1c(C)[nH]c(=S)c(C#N)c1-c1ccc(F)cc1,8.94% (inactive),
O=C1CSc2ccc(C(=O)NCc3ccccn3)cc2N1,5.72% (inactive),
Nc1ccccc1N,,7.7 µM (active)
CNC(=S)N1CCC(NC(=O)C(Cc2ccc(F)cc2)NC(C)=O)CC1 (stereo unspecified),-8.04% (inactive),
COc1ccc(N2C(=O)CC(N3CCC(C(N)=O)CC3)C2=O)cc1 (stereo unspecified),-2.52% (inactive),
COc1ccc(-c2csc3ncnc(Oc4ccc5c(C)cc(=O)oc5c4)c23)cc1,-28.1% (inactive),
C[C@@H]1CN([C@H](C)CO)S(=O)(=O)c2ccc(C#C[C@@H](C)O)cc2O[C@@H]1CN(C)Cc1ccc(-c2ccccc2)cc1,,6.51 µM (active)
Cc1cc(-c2nc(C)c(-c3nnc(SCC(=O)Nc4ccccc4)n3C)s2)no1,4.42% (inactive),
O=C1N(c2ccc(Cl)cc2)C(c2ccc(Cl)cc2)N2CCCN12 (stereo unspecified),-5.61% (inactive),
CCOC(=O)N1CCN(S(=O)(=O)c2ccc(-n3cnnn3)cc2)CC1,-12.2% (inactive),
COc1ccc(C2CC(=O)Nc3sc(=N)c4c(N)c(C#N)c(N)nc4c32)cc1OC (stereo unspecified),-15.6% (inactive),
c1ccc(CNc2ncncc2-c2cccnc2)cc1,-3.74% (inactive),
CN(C)c1nnnn1-c1ccc(Cl)cc1,-1.87% (inactive),
Cc1noc(C)c1S(=O)(=O)Nc1ccc(C(=O)N2CCN(c3ccc(F)cc3)CC2)cc1,-25.6% (inactive),
CC(OC(=O)CCC(=O)c1ccccc1)C(=O)Nc1ccc(F)cc1 (stereo unspecified),-20.1% (inactive),
CC(C)c1ccc(NC(=O)Cn2nnc(C(=O)NCCc3ccccc3)c2N)cc1,5.52% (inactive),
COc1ccc(C(=O)Nc2nc(-c3ccc(OC)cc3)c(-c3ccc([N+](=O)[O-])cc3)s2)cc1,,9.2 µM (active)
